The panel holds about 83,000 compounds, 20% with a hit somewhere; the sample as a whole holds those more often.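 Cell lines were cultured in 96-well plates, exposed to a single compound concentration, and assessed for percent growth 48 hours later.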 Calls of active or inactive are those of the source. Rule for the calls: active = growth percent below 10; inactive = the rest.
These compounds were tested on U251 CNS (assay: NCI-60 one-dose screen, 48 h (100 = growth as untreated, 0 = no growth, -100 = all killed)). Settings: 10 µM unless noted.
With `COc1ccc(/C=C/c2nc(Nc3ccc(S(=O)(=O)Nc4cc(C)on4)cc3)c3ccccc3n2)cc1` the growth was 74.5% (inactive). For `NS(=O)(=O)c1ccc(CCN2C(=O)c3cc(Cl)c(Cl)cc3C2=O)cc1`, the growth was 102% (inactive). `C/C=C(\C)C(=O)NC1=CC[C@@]2(C)C(=CCC3C2CC[C@@]2(C)C3CC[C@@H]2C(C)N(C)C)C1=O` (some centres undefined) was tested, and the growth was 36.3% (inactive). `O=c1c2c(c(=O)n1O)c1c3ccc[nH]c3nc1c1nc3[nH]cccc3c12` was tested, and the growth was 64.6% (inactive). With `Cc1ccc(C(=O)/C(=C\c2ccc([N+](=O)[O-])cc2)S(=O)Cc2ccc(F)cc2)cc1` (centres undefined) the growth was -7.84% (active). `O=C(Nc1ncc(Cc2cc(Cl)ccc2Cl)s1)c1cccs1` was tested, and the growth was 51.8% (inactive). With `O=C(C[n+]1cccc2ccccc21)c1ccc(O)c(O)c1` the growth was 91.1% (inactive). In the case of `OCc1cnccc1NCCCCOc1ccc(Oc2ccccc2)cc1`, the growth was 52.3% (inactive). In the case of `Oc1cccc(CCc2ccc(Oc3cc(CCc4cccc(O)c4)cc(O)c3O)cc2)c1`, the growth was 74.5% (inactive). With `CC/C(=C\c1ccc(OC)cc1)C(=O)c1ccc(OC)cc1` the growth was 91.7% (inactive). For `CN1C(N2CCN(S(=O)(=O)c3ccccc3)CC2)=NS(=O)(=O)c2ccccc21`, the growth was 99.7% (inactive). With `O=C1Nc2ccc(F)cc2/C1=C\c1c(-c2ccccc2)nc2ccccn12` the growth was 82.7% (inactive). For `O=C(Cn1c(C(=O)c2ccccc2)nc2ccccc21)c1ccc(F)cc1`, the growth was 55.1% (inactive). With `COc1ccc(C(=O)c2nc3ccccc3n2CC(=O)c2ccc(Cl)cc2)cc1` the growth was 22.7% (inactive).
